# Results as given in PubChem BioAssay AID504832 (National Center for Advancing Translational Sciences (NCATS), 2011).
# “And” between values parts separate entries of the source, which are not always exact repeats. Identical values can stand only once. Screen size: about 310,000 compounds; about 18,000 (5.8%) were called active. Not shown: some 22% with an inconclusive outcome. This excerpt belongs to a sample that is enriched for actives. A number with no mark means an inactive call. Calls come from the whole dose curve; as a rule, active = well fitted inhibition curve with a large enough effect; inconclusive = small, poorly fitted or top-dose-only effect, or another doubt; inactive = no such curve, though single readings can be large or run the other way.
# Assay: Primary qHTS for delayed death inhibitors of the malarial parasite plastid, 48 hour incubation
# Details: P. falciparum luciferase growth in erythrocytes; series mostly up to 28.7 µM; activity change, negative = inhibition: at the top concentration
# Outline: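 First compound was added to culture medium, then infected red cells at 0.1% parasitemia and 2% hematocrit (final). After incubation at 37 C under 5% CO2, luciferase detection reagent was dispensed and light output recorded.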
# % is set by controls: 0 for no effect and ±100 for the full control effect; potency is the fitted concentration of half-maximal effect.
Structure (SMILES),"activity change, negative = inhibition",Potency
COc1ccc(OCc2cc(C(=O)N3CCCC3)no2)c2ccccc12,-19.2%,
CCn1c(SCC(=O)NC2CC2)nnc1-c1ccccn1,-6.85%,
Nn1c(SCC(=O)Nc2nccs2)nnc1-c1ccco1,24.4%,
Nc1nonc1-n1nnc(C(=O)N/N=C/C2CCCCC2)c1-c1ccccc1,11.2%,
CN(CC(=O)Nc1cccc(F)c1)CC(=O)Nc1cccc([N+](=O)[O-])c1,-21.3%,
Cc1ccccc1OCc1nnc(SCC(=O)N2c3ccccc3Sc3ccc(Cl)cc32)o1,,10.4 µM (active)
O=C(COC(=O)c1cccc(Cl)c1)Nc1ccc2[nH]c(=O)[nH]c2c1,-34.1%,
O=C(NC(=S)NC1CCCCC1)c1ccc(Cl)cc1,-16.1%,
COc1ccccc1N1CC(C(=O)Nc2nnc(SCC(=O)NCC3CCCO3)s2)CC1=O (stereo not drawn),-23.4%,
O=C(CCNS(=O)(=O)c1cccs1)N1CCN(c2ccc(F)cc2)CC1,2.81%,
O=C(CN1CCOC1=O)N1CCCC(Nc2ccc(F)c(F)c2)C1 (stereo not drawn),0.222%,
O=C(C1CC(=O)N(c2ccc(F)cc2)C1)N1CCN(c2ccccc2)CC1 (stereo not drawn),38.4%,
CCOc1cc(/C=N/NC(=O)CN2CCCCC2)ccc1O,37.9%,
NC(=O)C1CCN(C(=O)COc2cccc3cccnc23)CC1,7.18%,
Cc1onc(-c2c(F)cccc2Cl)c1C(=O)N(C)CC(=O)Nc1cccc(F)c1,-9.49%,
Cc1ccc(C)c(S(=O)(=O)Nc2cc(C)on2)c1,10.4%,
COc1ccc(N2C(=O)C(O)C2c2ccc(C)cc2)cc1 (stereo not drawn),5.17%,
COc1ccc(C(=O)CCc2ccccc2O)c(OC)c1,117%,
CCN1CCN(CCNC(=O)c2ccc3c(c2)NC(=O)/C(=C\c2ccc(OC)c(OC)c2)S3)CC1,,9.28 µM (active)
CCCCN(CCCC)CCC(O)c1cc2c(Cl)cc(Cl)cc2c2cc(C(F)(F)F)ccc12 (stereo not drawn),,3.2 nM (active) and 4.1 nM (active)
CCCC(=O)N1CCC(CCC(=O)NC2CC2)CC1,40.2%,
Cc1cccc(-c2nnc(SCC(=O)O)n2Cc2ccccc2)c1,9.98%,
CC(=O)Nc1ccc(S(=O)(=O)N(C)c2nc3ccccc3nc2Cl)cc1,-27%,
Cc1ccc2nc(N3C(=O)C(O)=C(C(=O)c4ccco4)C3c3cccc(O)c3)sc2c1 (stereo not drawn),93%,
CCCCOc1ccc(-c2ncc(C(=O)OCC)c(N)n2)cc1,158%,
COc1ccc(Cl)cc1NC(=O)CCN1CCOCC1,-10.9%,
O=C(COc1ccccc1)NCCc1nc2ccccc2[nH]1,6.88%,

Structure (SMILES),"activity change, negative = inhibition",Potency
COc1cc(OC)cc(C(=O)NC2CCN(C(=O)N3c4ccccc4Sc4ccccc43)CC2)c1,,13.1 µM (active)
Cc1ccc(/C=N/NC(=O)C2=NNC(c3ccccc3)(c3ccccc3)C2)c(O)c1,,4.15 µM (active)
O=C(NCC1(N2CCCCC2)CCCCC1)c1ccc(NS(=O)(=O)c2ccc(F)cc2)cc1,,14.7 µM (active)
COc1ccc(CNS(=O)(=O)c2ccc(NC(=O)N3CCCCC3)cc2)cc1,-5.79%,
Cc1ccc(NC(=O)c2c(NC(=O)CCC(=O)O)sc3c2CCCCC3)cc1,42.9%,
CC(=O)c1sc(NC(=O)CCCOc2ccccc2C)nc1C,9.54%,
C=CCC(NC(=O)Cc1ccccc1)C(=O)NCCC (stereo not drawn),20.5%,
Cc1cc(=O)n2nc(N3CCC(C(=O)Nc4c(F)c(F)c(F)c(F)c4F)CC3)sc2n1,-2.44%,
CCCc1cc(-c2n[nH]c(=S)n2CC)c2ccccc2n1,,1.31 µM (active)
COCCn1cnc2c1c(=O)n(CC(=O)NN)c(=O)n2Cc1ccccc1,-4.05%,
N#C/C=C\Oc1ccc(Cl)cc1N,,7.38 µM (active)
COc1ccc(-c2nn(-c3ccccc3)cc2C(=O)Nc2nccs2)cc1OC,,13.1 µM (active)
Clc1ccc(CSc2nnc3c(n2)[nH]c2ccccc23)cc1,,5.22 µM (active)
CC1(C)Cc2cccc(OCC(=O)NCc3ccccc3)c2O1,4.57%,
CN1C(C(=O)NCC2CC2)CC2Cn3c(nc4ccccc43)C21 (stereo not drawn),-24.1%,
C[C@@H](NC(=O)c1nc[nH]c1C(=O)N1CCN(C(=O)OC(C)(C)C)CC1)c1ccccc1,-19.3%,
CCOc1ccc(N2C(=O)CC(N(O)c3ccccc3)C2=O)cc1 (stereo not drawn),59.6%,
CCc1ccccc1NC(=S)Nc1cc(OC)c(NC(=O)C(C)C)cc1OC,-5.66%,
COC(=O)c1ccc(NC(=O)c2cc3c(CO)cnc(C)c3oc2=Nc2cccc(C(N)=O)c2)cc1,10.2%,
Cc1cc(NC(=O)CCS(=O)(=O)c2ccc(F)cc2)no1,-24.6%,
COc1ccccc1C(=O)NC(CCSC)C(=O)N1CCN(C(C)=O)CC1 (stereo not drawn),0%,
Cc1nc(NC(=O)c2ccc3c(c2)OCCO3)ccc1Br,324%,
COc1ccc(C(=O)Nc2ccnn2C2CCN(Cc3ccncc3)CC2)cc1,24.7%,
COc1cc(SC#N)ccc1N=Cc1c(C)[nH]n(-c2ccc(C)cc2)c1=O,,13.1 µM (active)
O=C(CN1CCCCC1)Nc1ccccc1C(=O)NC1CC1,14%,
COc1cccc(CNCc2ccc3c(c2)OCO3)c1,-0.266%,
